Laboratory results reported in ChEMBL document CHEMBL4513216, “Probing the Open Global Health Chemical Diversity Library for Multistage-Active Starting Points for Next-Generation Antimalarials” (ACS Infect Dis, 2020).
About 2,100 (3.2%) of roughly 65,000 compounds showed an effect of 50% or more. The median lay at about -52%. Many of the other results were omitted from the sample, so strong results are more common in it than they were.

The molecules below were run on Plasmodium falciparum (assay: Screen against P. falciparum Asexual Blood Stage (ABS), at 5uM). Conditions: tested at 5 uM.
Assay type: functional, Dd2

| Compound | INHIBITION [%] |
| --- | --- |
| O=C(c1cccc2cccnc12)N1CCCC(n2ccnc2)C1 (centres undefined) | 55.4 |
| CCn1nccc1CN(C)C(=O)Cn1nc(C)cc1C | -52.5 |
| C[C@]1(O)CN(CCC(N)=O)CC[C@@H]1Oc1cccc(F)c1 | -39.3 |
| CC[C@H]1CN(C(=O)c2ccc(-n3cnnc3)nc2)CC[C@@]1(C)O | -129 |
| CCOC(=O)N1CCN(c2nc(CCN)nc3sc(C)c(C)c23)CC1 | 66.1 |
| COCCOCC1(CNCc2cccc(OC)c2)C[C@@H](O)[C@@H](O)C1 (some centres undefined) | -11.2 |
| Cc1nccc(-c2cccc(-c3ccn(CC4CCNC4)n3)c2)n1 (centres undefined) | -137 |
| Cc1cc(CN2CCCC2)cc(Oc2ccc3c(c2)CC(CN)O3)c1 (centres undefined) | 28.4 |
| CCc1cc(NCCc2cccnc2)n2nc(C)c(C)c2n1 | -108.7 |
| N#CC1(C(=O)N2CCOC(c3ccc(Cl)cc3)C2)CCCC1 (centres undefined) | -11.4 |
| O=C(O)c1cc(-c2ccn(CC3CC3)n2)n2ccccc12 | -74.2 |
| Cc1ccc(NC2CCN(C(=O)Cn3nc(C)cc3C)CC2)nn1 | -1.51 |
| CN(C)CC(=O)N1CCC2(CCc3ccc(-c4ccncc4)cc32)CC1 | -41.7 |
| COCC1CN(S(=O)(=O)C2CC2)Cc2ncn(CC3CC3)c21 (centres undefined) | -17.1 |
| NC(=O)c1ccc(CN2C(=O)C3(CCNCC3)Nc3ccccc32)cc1 | -3.53 |
| CCc1cnc(N2C[C@@H]3C[C@H](C(=O)NCC(C)C)[C@H](C2)O3)nc1 | -47.5 |
| CN([C@@H]1CC[C@@H](N2CCCC2)[C@@H]1O)S(=O)(=O)c1ccccc1 | 51.6 |
| O=C(NC1CCC1)[C@@H]1C[C@@H]2CCN(Cc3cccs3)C[C@@H]2O1 | -168 |
| Cc1nc(CN2CCCC(CCc3ccc(F)cc3F)C2)c[nH]1 (centres undefined) | 57.6 |
| CC(=O)N1CCCC1c1nnn2cc(-c3ccncc3)ccc12 (centres undefined) | -69.2 |
| Fc1cccnc1Oc1cc(F)c(CN2CCCC2)c(Cl)c1 | -49.5 |
| CN(C)C(C)(C)CNC(=O)C(C)(C)c1ccccc1F | 53.3 |
| Cc1n[nH]cc1CNCC1(c2cccc(F)c2)CCOCC1 | 26.9 |
| CC(C)OCc1ccc(CNc2cncc(-n3cccn3)n2)cc1 | -83.1 |
| c1cnc(N2CC3(CCN(C4CCOC4)CC3)c3ccccc32)nc1 (centres undefined) | -101 |
| O=S(=O)(C1CC1)N1CCn2cc(CNc3ccccn3)nc2C1 | -76 |

| Compound | INHIBITION [%] |
| --- | --- |
| Cc1ccc(NC2CCN(C(=O)c3ccc(C)o3)CC2)nn1 | 53.6 |
| OC1(CN2CCN(c3cccc(C(F)(F)F)c3)CC2)CNCCOC1 (centres undefined) | 57 |
| CCn1c(=O)nc(N)c2c(-c3ccc(OC)cc3)csc21 | -67.6 |
| CCOc1c(F)cccc1C(=O)N(c1cccnc1)C(C)C | -2.56 |
| Nc1nc(NCCO)cc(N2CCc3c([nH]c4ccccc34)C2)n1 | 61.3 |
| O=C(NCc1cccnc1)[C@@H]1C[C@H]2[C@H](CCN2c2ncccn2)O1 | -112 |
| FC1(F)CCN(Cc2ccncc2)CC12CCN(c1cccnc1)C2 (centres undefined) | 19.1 |
| CCN1C[C@@H]2CN(S(=O)(=O)c3cccs3)C[C@@H]2C1=O | 64.6 |
| COc1c(C(=O)NCC(C)C)nnn1Cc1ccccc1 | -128 |
| CCN(Cc1nc(COC)no1)C(=O)CCn1c(C)cc2ccccc21 | 10 |
| COCC1(C(=O)N[C@H]2CN(c3nnc(C)s3)C[C@@H]2C2CC2)CCC1 | -176 |
| CC(CN1CCC(c2ccccc2)CC1)n1cnc2ccccc21 (centres undefined) | 3.15 |
| Cc1noc(CNC(=O)CN(C)c2nc3c(C)ccc(C)c3s2)n1 | -71.5 |
| CC1CN(Cc2nc(Cc3ccccc3F)no2)CCN1C (centres undefined) | -114 |
| CN(CC(F)(F)F)C(=O)CNC(=O)N1CCCC(N(C)C)C1 (centres undefined) | -126 |
| Cn1cccc1CN1CCC2(CC1)CN(c1ncccn1)CCO2 | -28.5 |
| CC(Cc1ccco1)NC(=O)Nc1ccc(N(C)C)nc1 (centres undefined) | -297 |
| COCCN1CCN(C(=O)N2CCCC2)Cc2ccc(C)nc21 | -114 |
| CC(O)CN1CCC(CNCc2ccccc2F)CC1 (centres undefined) | -0.868 |
| COc1cccc(CNc2ccc(F)c(Cl)c2)c1O | -117 |
| COCC1(Nc2nc(C)nc3c2cnn3C)CCCC1 | -142 |
| Nc1cc(N2CCOCC(Cc3ccc4[nH]ccc4c3)C2)ncn1 (centres undefined) | -6.79 |
| Cc1ccc(Br)cc1NC(=O)NC1CCC2(C1)OCCO2 (centres undefined) | -96.9 |
| CCc1nccn1CC(=O)Nc1cccc(N2CCCC2)c1 | -50.9 |
| Cc1nnc(N2C[C@H]3OCC[C@H]3[C@H](C(=O)NCC3CC3)C2)s1 | 4.38 |
| CC(C)CS(=O)(=O)Nc1ccc2c(c1)OCC(C)(C)C(=O)N2C | -28.6 |

| Compound | INHIBITION [%] |
| --- | --- |
| CC(=O)N1CCN(C(=O)c2cc(C(C)C)no2)[C@H]2CS(=O)(=O)C[C@H]21 | -67 |
| CCCn1nc2c(cc1=O)CN(c1ncnc3ccsc13)CC2 | -43 |
| CCC1(CO)CCN(C(=O)c2cc(COc3ccccc3F)[nH]n2)CC1 | -66.6 |
| CC(C)Nc1ncnc2c1CCN(C(=O)CCc1ccccc1)CC2 | -74.7 |
| COc1cccc(-c2ncc(CN3C[C@H]4CC[C@@H](C3)N(C)C4=O)s2)c1 | -211 |
| Cc1nc(C2CCCNC2)cc(N(C)CCc2cn[nH]c2)n1 (centres undefined) | -151 |
| CC(NC(=O)NC1CCN(Cc2ccncc2)CC1)c1ccc(F)cc1 (centres undefined) | -35.2 |
| COCC(=O)N1CCC2(C1)c1ccccc1S(=O)(=O)N2C (centres undefined) | -58.6 |
| Fc1ccc(CN2CCO[C@H]3[C@H](OCC4CCCC4)CC[C@@H]32)cc1 | -74.2 |
| Cc1cccc2c1OCCC2NCc1c(C)nn(C)c1N(C)C (centres undefined) | 0.635 |
| OCCCN1CCc2onc(C(c3ccccc3)c3ccccc3)c2C1 | 49.4 |
| CCc1ccccc1Nc1noc2c1CN(C(=O)c1ccn(C)n1)CC2 | -63.2 |
| CCCS(=O)(=O)N1C[C@H]2CC[C@@H](C1)N(Cc1cscn1)C2=O | -60 |
| CNS(=O)(=O)CCCN1CCCN(Cc2ccccc2)CC1C (centres undefined) | 59.7 |
| CCN(CC)S(=O)(=O)N1CC[C@H](c2ccccc2)[C@H]2NCCCC[C@H]21 | 57.7 |
| c1ccc(Cc2noc(CN3CCc4cncnc4C3)n2)cc1 | -48.8 |
| CC(C)c1nc(O)c2nnn(C[C@@H]3CCCN(Cc4cccs4)C3)c2n1 | -32.9 |
| CC(=O)NCCNCc1cn(CCN2CCSCC2)nc1C | -18 |
| COCCCNC(=O)c1cc(C(C)C)nc(N2CCCC2)n1 | -93.7 |
| CCCN(CCC)c1ncc(S(=O)(=O)c2ccc(C)cc2)c(N)n1 | 14.8 |
| CC(C)n1nc(CN2CCOCC2)c2c1CN(C(=O)c1ccno1)C2 | -44.4 |
| O=C(NCc1cc[nH]n1)NCC(c1ccccc1)N1CCOCC1 (centres undefined) | -82.7 |
| CN(C)CCN1C[C@@H]2CN(c3ccccc3)C[C@@H]2C1=O | -41.2 |
| CN1CCCCC1c1ncc2c(n1)CCN(Cc1ccc(Cl)c(F)c1)C2 (centres undefined) | 65.6 |
| CCc1nc(C2CCCN2CC(=O)NCCOc2ccccc2)no1 (centres undefined) | 58.6 |
| Cc1ccc(OCC(=O)NS(=O)(=O)c2cccnc2)cc1C | -19.2 |

| Compound | INHIBITION [%] |
| --- | --- |
| COc1ccc2c(c1)C(=O)NC1(CC2)CCN(Cc2cccnc2)C1 (centres undefined) | -50.6 |
| CC(=O)N(c1ccc(C)cc1)c1nc(CN2CCCCC2C)cs1 (centres undefined) | 61.8 |
| O=C1C(NCc2nnc3n2CCCC3)CCN1c1ccccc1Cl (centres undefined) | -35.2 |
| Cc1cc(C)nc(N(C)CCN(C)C2CCCC2)n1 | 28 |
| CNC(=O)CN1CCCC(Cc2ccccc2OC)C1 (centres undefined) | 61.9 |
| Cc1cc(-c2nn(C)c(Cl)c2CN2Cc3ccccc3C(O)C2)no1 (centres undefined) | 53.8 |
| Cc1cccc(CN2CCCCC2c2n[nH]cc2-c2cc(C)no2)c1 (centres undefined) | 52 |
| c1ccc2oc(CN3CCCC3c3noc(C4CC4)n3)nc2c1 (centres undefined) | 54.4 |
| Cc1cc(-c2cnc(NC3CCCC3)nc2-c2ccoc2C)on1 | -65.8 |
| CSc1nccc(N2CCC3(CCCN(Cc4ccc(F)cc4)C3)C2)n1 (centres undefined) | 2.13 |
| N[C@@H]1c2ccccc2C2(CCN(c3cccc(C(F)(F)F)n3)CC2)[C@H]1O | -35.9 |
| O=C([C@@H]1CC[C@@H]2[C@@H](CCN2Cc2ccoc2)O1)N1CCCC1 | -94.6 |
| CC(CN1CCCC1=O)NC(=O)Nc1ccccc1Cn1cccn1 (centres undefined) | -4.06 |
| Cc1cccc(CN2CCC3(CC(C(=O)NCC(C)C)=NO3)C2)c1 (centres undefined) | -93.1 |
| Cc1ccc(CN2C[C@@H]3CCCO[C@@H]3[C@H](N(C)Cc3ccco3)C2)o1 | 39.7 |
| NC(CC1CCCC1)c1ccccc1 (centres undefined) | 66.7 |
| COc1ccc(NS(=O)(=O)C=c2[nH]c(=O)n3cccc3c2=O)cc1Cl | -76.2 |
| Cc1nn(C)c(N(C)C)c1CNCc1ccccc1CN(C)C | 18.8 |
| Cn1cc(CNC2CCCOc3c2ccc2ccccc32)cn1 (centres undefined) | 63.1 |
| Cc1ncc(CN2CC[C@@](C)(O)[C@H](Oc3cccc(F)c3)C2)cn1 | -18.7 |
| FC(F)(F)c1nc(NC2CCCCC2)c2ccccc2n1 | -10.5 |
| CC(C)(CNc1cccc(Cl)c1)NC(=O)C1CCCN(CC(N)=O)C1 (centres undefined) | -34.6 |
| Cc1nc(COC[C@@H]2CCC[C@@]23CN(C)CCO3)cs1 | 15.6 |
| CN(C)CCN(Cc1ccc(Cl)cc1)C(=O)c1cnccn1 | 35.1 |
| O=C(Nc1ccccc1)C1CN(Cc2ccco2)CC12CCOCC2 (centres undefined) | -3.58 |
| CC(C)NC(=O)NCC1(COc2cnccn2)C[C@@H](O)[C@@H](O)C1 (some centres undefined) | -54.9 |
